This is a sample that favours compounds with a hit; in the whole collection about 15% have one here.
ELG1 DNA repair: qHTS screen for small molecules that inhibit ELG1-dependent DNA repair in human embryonic kidney (HEK293T) cells expressing luciferase-tagged ELG1 | 330,000 compounds, 2.3% hits | Potency, µM (top dose mostly 46.1 µM), without a hit: at the highest dose activity change, negative = inhibition, most hits filed as inhibitors | HEK293T ELG1-luciferase reporter, luminescence, 16 h; DNA damage induced by 5-fluorouridine; also: nearly all actives have a fitted effect of over 55% in size
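Luminescence from the luciferase reporter, measured 30 min after ONE-Glo reagent at room temperature, was the read-out. Beforehand, 2,000 cells per well were exposed for 16 hr at 37 °C to 5-fluorouridine together with compound or vehicle.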
Gal4-VP16 FLuc: VP16 counterscreen qHTS for inhibitors of ROR gamma transcriptional activity | Drosophila S2 Gal4-VP16 UAS-luciferase, luminescence, 20 h | Potency, µM (titrated, usually from 53.6 µM), without a hit: at the highest dose activity, negative = inhibition, most hits filed as inhibitors | 310,000 compounds, 3.5% hits | AID 2546, 2010;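 also: Gal4-VP16 expression switched on by copper sulfate through the metallothionein promoter; nearly all actives have a fitted effect of over 50% in size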
RORg inh: qHTS for inhibitors of ROR gamma transcriptional activity; Drosophila S2 Gal4-RORgamma UAS-luciferase reporter, 20 h; Potency, µM (top dose mostly 53.6 µM), for the others: at the top dose activity change, negative = inhibition, most hits filed as inhibitors; 310,000 compounds, 5.4% hits; AID 2551, 2010; also: nearly all actives have a fitted effect of over 60% in size
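Compounds are pin-transferred onto Drosophila Schneider cells expressing a copper-inducible Gal4–ROR gamma transactivation domain fusion. After 1 hr, copper sulfate is added to 700 uM final; luciferase is read 20 hr later.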
TDP1 cell noCPT: qHTS for Inhibitors of human tyrosyl-DNA phosphodiesterase 1 (TDP1): qHTS in cells in absence of CPT; Potency, µM (highest dose often 46.2 µM), for the others: top-dose activity change, negative = growth inhibition, most hits filed as inhibitors; 420,000 compounds, 15% hits; AID 686978, 2013; DT40 Tdp1-/- hTDP1 cells, no CPT, ATP luminescence, 48 h; also: nearly all actives have a fitted effect of over 55% in size
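Chicken DT40 Tdp1-/- cells complemented with human TDP1, screened without camptothecin (DMSO vehicle only), 400 cells/well. Compounds pin-transferred, cells incubated at 37 °C for at least 48 hr. Growth read as ATP-dependent luminescence (CellTiter-Glo, 30 min at RT).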
ALOX12 inh: Primary qHTS assay for inhibitors of human arachidonate 12S-lipoxygenase (ALOX12): Round 2; AID 1671190, 2021; purified 12hLO, xylenol orange hydroperoxide absorbance; Potency, µM (series often up to 108 µM), without a hit: at the top dose activity change, negative = inhibition, usual class: inhibitors; 580,000 compounds, 1.1% hits
Target sequence (P18054 whole entry, looked up): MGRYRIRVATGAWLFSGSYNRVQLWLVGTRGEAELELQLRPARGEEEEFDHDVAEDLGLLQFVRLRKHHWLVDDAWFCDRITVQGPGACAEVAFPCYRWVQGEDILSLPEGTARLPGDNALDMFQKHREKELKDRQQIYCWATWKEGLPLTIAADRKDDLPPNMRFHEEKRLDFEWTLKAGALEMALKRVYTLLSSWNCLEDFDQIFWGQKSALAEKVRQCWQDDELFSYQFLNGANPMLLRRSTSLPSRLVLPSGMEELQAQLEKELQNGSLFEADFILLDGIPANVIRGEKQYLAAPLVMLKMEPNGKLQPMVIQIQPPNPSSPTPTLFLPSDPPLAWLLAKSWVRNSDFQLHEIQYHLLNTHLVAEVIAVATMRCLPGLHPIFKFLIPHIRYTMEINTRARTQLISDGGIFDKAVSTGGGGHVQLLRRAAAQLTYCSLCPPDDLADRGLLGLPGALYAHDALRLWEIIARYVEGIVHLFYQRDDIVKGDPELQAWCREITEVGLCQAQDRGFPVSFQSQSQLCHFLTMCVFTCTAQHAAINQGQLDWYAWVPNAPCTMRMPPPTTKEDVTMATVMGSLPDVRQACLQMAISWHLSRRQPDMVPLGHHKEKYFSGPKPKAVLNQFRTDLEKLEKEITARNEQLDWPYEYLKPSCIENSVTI
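Purified human 12hLO at 150 nM in 25 mM Hepes, 0.01% Triton X-100, pH 7.0, preincubated 15 min at room temperature with compound. Reaction started with 40 uM arachidonic acid, 30 min at room temperature. Hydroperoxide measured by Fe-xylenol orange, 573/405 nm absorbance ratio.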
DT40 TDP1 CPT: qHTS for Inhibitors of human tyrosyl-DNA phosphodiesterase 1 (TDP1): qHTS in cells in presence of CPT; chicken DT40 Tdp1-/-;hTDP1 cells + 20 nM CPT, ATP luminescence, 48 h; Potency, µM (doses to about 46.2 µM), for inactives: top-dose activity change, negative = growth inhibition, actives largely listed as inhibitors; 420,000 compounds, 12% hits; also: nearly all actives have a fitted effect of over 55% in size
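Chicken DT40 Tdp1-/- cells complemented with human TDP1, 400 cells/well, exposed to compounds plus 20 nM camptothecin for at least 48 h at 37 C; viability read as ATP content by CellTiter-Glo luminescence.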
Starred values were filed as active, the others as inactive; ? = inconclusive; / = not tested or not shown; [ ] = remark or other dose. Calls follow the shape of the dose curve; as a rule, active = well fitted curve in the direction sought with a large enough effect; inconclusive = small, poorly fitted or top-dose-only effect, or another doubt; inactive = no such curve, though single readings can be large; an effect the other way counts as inactive or inconclusive. % is scaled to controls: 0 for no effect and ±100 for the full control effect; potency is read from the fitted curve at half-maximal effect.

SMILES	ELG1 DNA repair	Gal4-VP16 FLuc	RORg inh	TDP1 cell noCPT	ALOX12 inh	DT40 TDP1 CPT
CN(C)c1ccc(-c2nn3c(-c4cc(-c5ccccc5)n[nH]4)nnc3s2)cc1	/	/	/	3.2µM*	/	5µM*
Cc1cccc(C)c1NC(=O)c1sc(-n2nc(C)c(Cc3ccc4c(c3)OCO4)c2C)nc1C	/	/	/	-21%	-21%	-11%
CCNc1ncc2ncc(=O)n(Cc3ccc(F)cc3)c2n1	/	-10%	-1%	?	?	18µM*
CN(C)CCCNc1nc2sc3c(c2c(=O)n1CCc1ccccc1)CCCCC3	1%	-10%	-31%	16µM*	?	?
CN(CCOc1ccc(Cl)cc1)C(=O)CSc1nnc(-c2ccncc2)n1C	/	/	/	/	-6%	/
Cc1cc(C)n(-c2nc3ccccc3c(=O)n2OCCOc2ccccc2)n1	-23%	14µM*	?	18µM*	0%	12µM*
Cc1ccc(NC(=O)Cn2c(=O)ccc3cc(S(=O)(=O)N4CCC(C)CC4)ccc32)cc1C	/	/	/	-60%	-25%	?
CCC(C)c1ccc(NC(=O)C2CC3CCC2C3)cc1 (centres undefined)	/	/	/	26µM*	-8%	?
COc1cccc(CNC(=O)C2CCN(c3nnc(-n4c(C)ccc4C)s3)CC2)c1OC	/	/	/	-63%	3%	?
Cc1cccc(C)c1OCc1nc2ccccc2c(=O)n1/N=C/c1ccc(OCC(=O)O)cc1	2%	?	-7%	?	-6%	-26%
CC(N)C1CC1 (centres undefined)	/	/	/	/	-29%	/
Cc1cc(Br)ccc1OCCCCN1CCC(C)CC1	-2%	1%	-13%	?	-5%	23µM*
Oc1ccccc1-c1nc2c3ccccc3c3ccccc3c2[nH]1	0%	-3%	-8%	18µM*	-5%	21µM*
O=C(C=Cc1ccccc1)Nc1ccccc1	/	/	/	-25%	-14%	-29%
N#C/C(=C\c1ccc(-c2ccc(C(=O)O)cc2)o1)C(=O)Nc1ccc(F)cc1	19%	-5%	-4%	12µM*	?	?
CC(C)OC(=O)CC(=O)CSc1nc2c(cc1C#N)CCCC2	/	15%	17%	-4%	?	12%
CN(C)S(=O)(=O)c1cccc(C(=O)N=C2N=C3C=CC(Cl)=CN3Cc3ccccc32)c1	?	?	-28%	16µM*	-11%	?
CN1C(=O)C(C(Nc2ccccc2)c2ccc(F)cc2)c2ccccc21 (centres undefined)	/	/	/	/	-1%	/
Cc1ccccc1C(=O)NC1CCCCC1C (centres undefined)	/	/	/	/	44%	/
COc1cc(C2c3[nH]c4ccccc4c3CC3COC(=O)N32)cc(OC)c1O (centres undefined)	/	/	/	0.29µM*	?	0.29µM*
Cc1cc(N2CCCCC2)n2nc(C)c(-c3ccccc3)c2n1	?	-4%	-19%	?	9%	?
COc1ccccc1Oc1nnnn1-c1ccc(C(N)=O)cc1	-1%	-5%	-4%	-4%	14%	-11%
CCn1ncc(C2=NOC(C(=O)NCc3ccccc3)C2)c1C (centres undefined)	?	-8%	39%	1.6µM*	-5%	1.2µM*
COc1ccc(C(=O)Nc2cccnc2Cl)cc1OC	8%	2%	-9%	13%	6%	2%
N#Cc1ccc(-c2nc3ccc(Br)cn3c2Cc2ccsc2)cc1	/	/	/	-99%	0%	-100%
SMILES	ELG1 DNA repair	Gal4-VP16 FLuc	RORg inh	TDP1 cell noCPT	ALOX12 inh	DT40 TDP1 CPT
CC1(C)CN(C2CCCCC2)C(=O)[C@H]1CC(=O)Nc1ccc(Br)cc1	/	/	/	18µM*	-7%	?
CCN(CC)C(=O)c1ccc2c(=O)n(CCOC)c(=S)[nH]c2c1	?	-10%	-11%	?	?	?
CC1=NOC(=O)/C1=C/c1ccc(O)c(Cl)c1	-10%	16µM*	11µM*	9.2µM*	?	?
CCCCC(=O)Nc1sc(C(=O)N(CC)CC)c(C)c1C(=O)OC	?	-10%	1%	18µM*	35µM*	?
Cc1c(N=C2NC(=O)C(CC(=O)Nc3ccccc3)S2)c(=O)n(-c2ccccc2)n1C (centres undefined)	1%	18%	0%	7%	0%	-110%
O=C(Cn1ncc(Cl)c(Cl)c1=O)N1CCN(Cc2ccccc2)CC1	?	-30%	?	3.3µM*	1%	3.3µM*
COC(=O)Cc1ccc(NC(=S)NCc2ccc(S(N)(=O)=O)cc2)cc1	15%	-3%	0%	-17%	-8%	21µM*
Cc1nc(NC(=O)c2c(F)cccc2Cl)sc1C	/	/	/	/	2%	/
COc1ccc(Cl)cc1-n1nnc(-c2nc(-c3cc(OC)c(OC)c(OC)c3)no2)c1C	/	/	/	/	2%	/
CC1CCN(S(=O)(=O)c2ccc3c(ccn3CCC(=O)N3CCCCC3)c2)CC1	1%	1%	16%	6.5µM*	-15%	?
O=C(/C=C/c1ccccc1)CCN1CCCCC1	/	/	/	0.92µM*	?	1.2µM*

Bioassay records (PubChem BioAssay)
